Reference: PubChem BioAssay (Tox21)
Unmarked numbers belong to inactive results. Results filed as inconclusive are left out. Where a call stands in place of a potency, no number is given. Active and inactive are the calls of the source. Unless noted, the call rests on the fitted dose curve.

Tests used:
[1] = Nuclear factor erythroid 2-related factor 2/antioxidant responsive element (Nrf2/ARE) small molecule agonists: qHTS cell viability counter screen in human keratinocytes (AID 1919968; active means well fitted curve in the direction sought with a large enough effect in the repeat runs; an effect the other way counts as inactive or inconclusive; further: nearly all actives have a fitted effect of over 55% in size; further: potency means the concentration at half of the fitted maximal effect)
In short: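 Seed 1,500 KeratinoSens cells per well, then incubate 5 h at 37 C/5% CO2. Add compounds in DMSO and incubate 23 h. Add CellTiter-Fluor, wait 1 h and read fluorescence.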

[2] = Nuclear factor erythroid 2-related factor 2/antioxidant responsive element (Nrf2/ARE) small molecule agonists: luciferase reporter gene qHTS assay in human keratinocytes (AID 1919969); further: nearly all actives have a fitted effect of over 35% in size; further: potency means the concentration at half of the fitted maximal effect
[3] = target: Gonadotropin-releasing hormone receptor (Homo sapiens) (UniProt P30968); assay: Human gonadotropin-releasing hormone receptor (GnRHR) small molecule agonists, calcium flux assay in GnRHR-HEK293 cells (AID 1920063); further: nearly all actives have a fitted effect of over 35% in size
In short: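 Cells: HEK293 stably expressing human GnRHR. Steps: overnight (18 h) culture, 1 h calcium dye loading at 37 C, compound addition, kinetic fluorescence read at 480/540 nm. Each compound tested at 15 concentrations in triplicate.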

[4] = target: KiSS-1 receptor (Homo sapiens) (UniProt Q969F8); assay: Human kisspeptin (KISS1R) small molecule agonists, calcium flux assay in KISS1R-HEK293 cells (AID 1920064; active means well fitted curve in the direction sought with a large enough effect in the repeat runs; an effect the other way counts as inactive or inconclusive)
In short: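 Cells plated and incubated 18 h; dye added, 1 h at 37 C; compounds in DMSO pinned in; signal read at 480/540 nm every second for 3 min. Each compound tested at 15 concentrations in triplicate.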

[5] = G protein-coupled receptor (GPCR) small molecule agonists, calcium flux assay: HEK293 wild type cell line counter screen (AID 1920065)
In short: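 Counter-screen of the Tox21 10K library for non-specific calcium release: dye-loaded cells received compounds in DMSO and were monitored by kinetic fluorescence (480/540 nm, 3 min). Fifteen concentrations, run in triplicate.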

[6] = p53 small molecule agonists, cell-based qHTS assay with human liver microsomes (AID 1963577);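 further: p53 response element beta-lactamase reporter cells with liver microsomes plus NADPH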
In short: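 p53RE-bla cells; 5 h settle, 37 C/5% CO2; cpd + HLM 0.5 mg/mL + NADPH 0.5 mg/mL (final); 16 h 37 C; LiveBLAzer 2 h RT dark; fluorescence readout.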

[7] = p53 small molecule agonists, cell-based qHTS assay with rat liver microsomes (AID 1963578)
In short: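 Rat liver microsome activation: microsomes 0.5 mg/mL, NADPH 0.5 mg/mL final; p53RE-bla cells, 16 h 37 C; LiveBLAzer readout, 2 h RT dark.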

[8] = p53 small molecule agonists, cell-based qHTS assay with human liver microsomes: qHTS cell viability counter screen (AID 1963579); further: nearly all actives have a fitted effect of over 45% in size; further: potency means the concentration at half of the fitted maximal effect
In short: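 Luminescent CellTiter-Glo read-out, 30 min at room temperature, gauged cytotoxicity in p53RE-bla cells exposed 16 h at 37 C to DMSO-dissolved compounds with metabolic activation by human liver microsomes and NADPH, each 0.5 mg/mL final.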

[9] = p53 small molecule agonists, cell-based qHTS assay with rat liver microsomes: qHTS cell viability counter screen (AID 1963580); further: nearly all actives have a fitted effect of over 45% in size; further: potency means the concentration at half of the fitted maximal effect
In short: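 p53RE-bla HCT-116 cells were exposed 16 h at 37 C to compounds with rat liver microsomes (0.5 mg/mL) and NADPH (0.5 mg/mL). Viability was measured in the same wells as ATP content by CellTiter-Glo luminescence.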

[10] = target: 5-hydroxytryptamine receptor 2A (Homo sapiens) (UniProt P28223); assay: 5-hydroxytryptamine receptor 2A (HTR2A) small molecule agonists, cell-based qHTS assay (AID 1963587); further: nearly all actives have a fitted effect of over 30% in size
In short: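 CHO cells stably expressing human HTR2A, plated 18 h, loaded with calcium dye 1 h at 37 C. Agonist mode: compounds added and intracellular calcium fluorescence recorded kinetically for 2 min at 1 sec intervals.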

[11] = target: Muscarinic acetylcholine receptor M1 (Homo sapiens) (UniProt P11229); assay: Cholinergic receptor muscarinic 1 (CHRM1) small molecule antagonists, cell-based qHTS assay (AID 1963588); further: nearly all actives have a fitted effect of over 40% in size
In short: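 CHRM1-CHO calcium-flux assay, antagonist mode. Cells were seeded 18 h, dye-loaded 1 h at 37 C and given compound for 5 min at RT, then acetylcholine was added at 50nM. FDSS fluorescence was read 3 min; 15 concentrations, three runs.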

[12] = target: Muscarinic acetylcholine receptor M1 (Homo sapiens) (UniProt P11229); assay: Cholinergic receptor muscarinic 1 (CHRM1) small molecule agonists, cell-based qHTS assay (AID 1963589); further: nearly all actives have a fitted effect of over 35% in size
In short: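 Agonist-mode qHTS in CHO cells stably carrying human muscarinic M1. Intracellular calcium is tracked by fluorescence every second after compound transfer; each compound runs at 15 concentrations in three independent runs.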

[13] = cAMP Responsive Elements (CRE) small molecule agonists, cell-based qHTS assay (AID 1963590)
In short: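 Agonist mode qHTS in CRE-bla HEK 293T cells: compounds dosed from DMSO for 3 h at 37 C/5% CO2, followed by LiveBLAzer B/G FRET substrate for 2 h at room temperature.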

[14] = cAMP Responsive Elements (CRE) small molecule antagonists, cell-based qHTS assay (AID 1963591; active means well fitted inhibition curve with a large enough effect in the signal ratio in the repeat runs, not every such curve was filed as active; the % refers to the signal ratio)
In short: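 Antagonist mode: test compounds are co-incubated with the adenylyl cyclase activator NKH477 (0.25 uM final) on CRE-bla HEK293T cells for 3 h at 37 °C, followed by LiveBLAzer substrate loading.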

[15] = target: Beta-2 adrenergic receptor (Homo sapiens) (UniProt P07550); assay: Adrenergic beta2 receptor (ADRB2) small molecule agonists, cell-based qHTS assay (AID 1963593);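 further: CHO cells stably overexpressing human ADRB2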
In short: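 CHO cells stably over-expressing ADRB2 were plated overnight at 37C, then dosed with compounds plus a stimulation mix containing 100uM IBMX and 25uM Ro-20-1724 for 0.5hr at room temperature. cAMP was measured by HTRF competition, 1hr.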

[16] = target: D(2) dopamine receptor (Homo sapiens) (UniProt P14416); assay: Dopamine D2 receptor (DRD2) small molecule agonists, cell-based qHTS assay (AID 1963594); further: nearly all actives have a fitted effect of over 35% in size
In short: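 HEK293 cells stably expressing human DRD2, pre-treated with PDE inhibitor Ro20-1724 (0.1 mM final) and compound 10 min at room temperature, then stimulated with NKH477 (200nM […]) for 30 min. cAMP read by HTRF (665/620 nm).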

[17] = target: D(2) dopamine receptor (Homo sapiens) (UniProt P14416); assay: Dopamine D2 receptor (DRD2) small molecule antagonists, cell-based qHTS assay (AID 1963595; active means well fitted inhibition curve with a large enough effect in the signal ratio in the repeat runs, with a control signal flat; the % refers to the signal ratio; further: potency means the concentration at half of the fitted maximal effect)
In short: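 HEK293 cells stably expressing DRD2, preincubated with 0.1 mM Ro20-1724 and compounds 10 min, were stimulated with 200 nM NKH477 plus 12 nM quinpirole for 30 min at room temperature; cAMP measured by HTRF (665/620 nm).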

[18] = target: Beta-2 adrenergic receptor (Homo sapiens) (UniProt P07550); assay: Adrenergic beta2 receptor (ADRB2) small molecule antagonists, cell-based qHTS assay (AID 1963592); further: nearly all actives have a fitted effect of over 50% in size; further: potency means the concentration at half of the fitted maximal effect
In short: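 Cells (CHO, stable ADRB2 overexpression) incubated 18-20hr at 37C; compounds added from DMSO; agonist mix (1nM isoproterenol, 100uM IBMX, 25uM Ro-20-1724) added; 0.5hr RT; d2-cAMP and anti-cAMP-cryptate added; 1hr RT; 665/615 nm read.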

[19] = target: 5-hydroxytryptamine receptor 2A (Homo sapiens) (UniProt P28223); assay: 5-hydroxytryptamine receptor 2A (HTR2A) small molecule antagonists, cell-based qHTS assay (AID 1963586); further: nearly all actives have a fitted effect of over 45% in size
In short: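 Antagonist-mode intracellular calcium assay: DOI (4 nM) added after 5 min compound pre-incubation at room temperature to dye-loaded HTR2A-CHO cells. Fluorescence followed for 3 min, sampled every second.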

[20] = p53 small molecule agonists, cell-based qHTS assay (AID 1963582; active means well fitted activation curve with a large enough effect in the signal ratio in the repeat runs, not every such curve was filed as active; the % refers to the signal ratio)
In short: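 Quantitative HTS in p53RE-bla cells: after a 5 h settling period, compounds delivered in DMSO were left on cells for 16 h at 37 C, and reporter induction was measured as fluorescence following 2 h substrate loading.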

Gonadotropin-releasing hormone receptor (Homo sapiens), sequence (P30968 whole entry, looked up): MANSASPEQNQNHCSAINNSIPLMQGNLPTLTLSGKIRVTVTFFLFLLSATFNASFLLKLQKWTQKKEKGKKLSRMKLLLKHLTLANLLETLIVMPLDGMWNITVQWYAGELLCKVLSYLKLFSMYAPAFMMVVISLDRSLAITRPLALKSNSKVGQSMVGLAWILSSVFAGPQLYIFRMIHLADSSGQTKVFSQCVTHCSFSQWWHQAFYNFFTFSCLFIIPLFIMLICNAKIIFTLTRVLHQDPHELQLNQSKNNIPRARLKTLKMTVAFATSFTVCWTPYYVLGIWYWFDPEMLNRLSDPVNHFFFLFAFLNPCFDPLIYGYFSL
Beta-2 adrenergic receptor (Homo sapiens), sequence (P07550 whole entry, looked up): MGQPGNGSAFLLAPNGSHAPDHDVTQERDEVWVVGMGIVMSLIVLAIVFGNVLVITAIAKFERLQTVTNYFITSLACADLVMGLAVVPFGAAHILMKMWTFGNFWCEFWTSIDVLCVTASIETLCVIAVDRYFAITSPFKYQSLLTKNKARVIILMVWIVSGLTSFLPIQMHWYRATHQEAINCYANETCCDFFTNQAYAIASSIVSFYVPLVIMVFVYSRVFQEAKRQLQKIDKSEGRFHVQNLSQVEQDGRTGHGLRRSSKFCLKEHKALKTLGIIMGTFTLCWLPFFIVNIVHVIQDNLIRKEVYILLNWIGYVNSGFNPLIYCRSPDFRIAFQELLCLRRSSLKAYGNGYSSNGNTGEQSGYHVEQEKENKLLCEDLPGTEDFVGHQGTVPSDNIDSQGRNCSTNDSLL
D(2) dopamine receptor (Homo sapiens), sequence (P14416 whole entry, looked up): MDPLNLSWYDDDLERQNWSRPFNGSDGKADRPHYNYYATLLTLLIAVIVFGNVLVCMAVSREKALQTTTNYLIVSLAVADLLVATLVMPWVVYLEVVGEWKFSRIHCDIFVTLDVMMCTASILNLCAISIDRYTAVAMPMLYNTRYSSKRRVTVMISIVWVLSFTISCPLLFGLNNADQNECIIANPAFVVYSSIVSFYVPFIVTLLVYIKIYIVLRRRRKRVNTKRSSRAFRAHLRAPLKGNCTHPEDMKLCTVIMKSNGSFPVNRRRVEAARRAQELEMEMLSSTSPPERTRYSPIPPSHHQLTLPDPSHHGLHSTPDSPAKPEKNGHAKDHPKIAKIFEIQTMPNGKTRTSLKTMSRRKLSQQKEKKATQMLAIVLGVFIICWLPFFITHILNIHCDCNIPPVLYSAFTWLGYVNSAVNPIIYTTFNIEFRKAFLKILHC
5-hydroxytryptamine receptor 2A (Homo sapiens), sequence (P28223 whole entry, looked up): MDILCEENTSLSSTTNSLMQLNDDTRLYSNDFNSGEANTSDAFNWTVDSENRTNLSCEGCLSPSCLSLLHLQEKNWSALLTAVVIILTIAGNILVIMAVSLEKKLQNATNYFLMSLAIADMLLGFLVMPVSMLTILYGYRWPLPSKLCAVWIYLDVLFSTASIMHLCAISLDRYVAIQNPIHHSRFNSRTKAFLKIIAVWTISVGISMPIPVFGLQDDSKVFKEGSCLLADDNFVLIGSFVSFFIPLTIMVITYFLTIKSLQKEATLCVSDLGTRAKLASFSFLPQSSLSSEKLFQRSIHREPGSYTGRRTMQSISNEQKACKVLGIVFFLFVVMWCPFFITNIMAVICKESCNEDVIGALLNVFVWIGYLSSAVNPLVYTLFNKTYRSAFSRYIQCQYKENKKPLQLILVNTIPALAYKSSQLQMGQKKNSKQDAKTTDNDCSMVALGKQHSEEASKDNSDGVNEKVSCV
KiSS-1 receptor (Homo sapiens), sequence (Q969F8 whole entry, looked up): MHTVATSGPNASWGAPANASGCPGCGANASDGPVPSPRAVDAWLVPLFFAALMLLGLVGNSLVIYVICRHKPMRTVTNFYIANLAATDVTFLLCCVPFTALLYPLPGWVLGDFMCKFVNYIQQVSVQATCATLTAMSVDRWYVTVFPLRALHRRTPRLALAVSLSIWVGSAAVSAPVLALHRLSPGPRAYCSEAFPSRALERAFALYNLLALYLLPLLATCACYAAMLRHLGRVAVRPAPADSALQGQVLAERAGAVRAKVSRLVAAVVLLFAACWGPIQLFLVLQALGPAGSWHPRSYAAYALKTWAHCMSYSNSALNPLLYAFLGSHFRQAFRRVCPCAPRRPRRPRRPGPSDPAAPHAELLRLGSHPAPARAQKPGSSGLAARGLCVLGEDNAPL
Muscarinic acetylcholine receptor M1 (Homo sapiens), sequence (P11229 whole entry, looked up): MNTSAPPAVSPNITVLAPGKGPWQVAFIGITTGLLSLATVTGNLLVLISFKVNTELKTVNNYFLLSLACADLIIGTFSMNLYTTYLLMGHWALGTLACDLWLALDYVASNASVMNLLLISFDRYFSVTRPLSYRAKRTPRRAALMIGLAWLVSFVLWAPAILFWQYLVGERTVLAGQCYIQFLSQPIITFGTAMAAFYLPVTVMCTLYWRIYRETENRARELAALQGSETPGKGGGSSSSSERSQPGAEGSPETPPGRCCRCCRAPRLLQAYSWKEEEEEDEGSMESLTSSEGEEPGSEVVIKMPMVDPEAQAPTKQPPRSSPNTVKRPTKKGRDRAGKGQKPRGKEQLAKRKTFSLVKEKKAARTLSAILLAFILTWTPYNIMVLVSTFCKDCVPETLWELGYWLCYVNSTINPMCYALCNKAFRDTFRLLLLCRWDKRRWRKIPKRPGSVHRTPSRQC

SMILES | Potency [1] | Potency [2] | Potency [3] | outcome [4] | outcome [5] | Potency [6] | Potency [7] | Potency [8] | Potency [9] | Potency [10] | Potency [11] | Potency [12] | Potency [13] | Potency [14] | Potency [15] | Potency [16] | Potency [17] | Potency [18] | Potency [19] | Potency [20]
O=Cc1c2ccccc2c(Cl)c2ccccc12 | inactive | 7.51 µM (active) | inactive | inactive | inactive | inactive | inactive | inactive | inactive | inactive | inactive | inactive | inactive | inactive | inactive | inactive | inactive |  |  | 
O=C1NCN(c2ccccc2)C12CCN(CCCC(c1ccc(F)cc1)c1ccc(F)cc1)CC2 | 29.8 µM (active) | inactive | inactive | inactive | inactive | inactive | inactive | inactive | inactive | inactive |  | inactive |  |  |  |  |  | 23.7 µM (active) |  | 
CCCCCCCCCCCCc1ccc(O)cc1 | 27.3 µM (active) | inactive | inactive | inactive | inactive | inactive | inactive | inactive | 40.8 µM (active) | inactive |  |  |  |  |  | inactive | 61.1 µM (active) | inactive |  | 
CNc1ccc(O)cc1 | 54.4 µM (active) | 24.3 µM (active) | inactive | inactive | inactive | inactive | inactive | 25.7 µM (active) | inactive |  |  | inactive |  |  |  |  |  |  |  | 
C=CC/C=C/C/C=C/C/C=C/C | inactive | inactive | inactive | inactive | inactive | inactive | inactive | inactive | inactive | inactive | inactive | inactive | inactive | inactive | inactive |  | inactive | inactive | inactive | 
CCCCCN(CCCCC)C(=O)C(CCC(=O)O)NC(=O)c1ccc(Cl)c(Cl)c1 (centres undefined) | inactive | inactive | inactive | inactive | inactive | inactive | inactive | inactive | inactive |  | inactive | inactive |  | inactive |  | inactive | inactive | inactive | inactive | 
CCn1cc(C(=O)O)c(=O)c2cc(F)c(N3CCNC(C)C3)c(F)c21 (centres undefined) | inactive | inactive | inactive | inactive | inactive | inactive | inactive | inactive | inactive |  |  |  |  | inactive | inactive | inactive | inactive | inactive |  | inactive
COc1ccc2c(c1OC)C(=O)O[C@@H]2[C@H]1c2c(cc3c(c2OC)OCO3)CCN1C | inactive | inactive | inactive | inactive | inactive | inactive | inactive | inactive | inactive |  |  |  | inactive | inactive |  | inactive |  | inactive |  | 
